Data on 73 compounds can be found in PubChem BioAssay AID2462 (Broad Institute, 2010).

About 220 (0.067%) of roughly 330,000 compounds were called active. The sample holds actives, similar compounds and a random draw of the others, so the mix is not that of the screen. Values without a mark were called inactive.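 The calls were made as follows: active = over half of replicate activation scores above 10%, or exactly half above 10 with the replicate mean above 10; inconclusive = replicate mean below 10 yet half the replicates above 10; inactive = over half of replicates below 10.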

This assay in a line: inducers of caspase signal in A1-primed MEFs – cell-based, luminescence, HTS, A1 inhibitor project, primary screen (AID 2462). The settings on record: MEF A1-2A-BIM cells, Caspase-Glo 3/7 luminescence, 3 h; active compounds read high; percent of clofoctol response, vehicle zero; concentration not given here.
Turning to `CC[N+](C)(CC)CCC[n+]1c(-c2ccccc2)c2cc(N)ccc2c2ccc(N)cc21`, the caspase activation was 2.85%.

As for `CN1CCN(CC(=O)C23CC4CC(CC(C4)C2)C3)CC1`, the caspase activation is -0.618%.

For the compound `C#CCOCCOCCOCCNc1nc(N2CCN(C(=O)C([C@@H](C)O)n3cc([C@@H](N)CCCCN)nn3)CC2)nc(N2CCN(C(=O)[C@H](CCCCN)n3cc(CN)nn3)CC2)n1` (stereo partly drawn), the caspase activation was 0.837%.

As to `COc1cccc(NC(=O)CN(C)C(=O)/C=C/c2cc(OC)ccc2OC)c1`, the caspase activation was -0.126%.

As to `COc1ccc(N2C(=O)/C(=C\c3ccco3)N=C2SCC(N)=O)cc1Cl`, the caspase activation was -0.66%.

Consider `COc1cc(/C=C/C(=O)OCC(=O)c2ccccc2)cc(OC)c1OC`, for which the caspase activation was 0.0945%.

On to `C=CCOc1c(CNn2cn[nH]c2=S)cccc1OC`, for which the caspase activation was 0.398%.

In the case of `COc1ccc(CCNC(=O)CN(C)S(=O)(=O)c2ccc3nc(C)sc3c2)cc1OC`, the caspase activation is -2.31%.

For the compound `Cc1ccccc1N1CCN(C2CCCN(C(=O)c3ocnc3C)C2)CC1` (stereo not drawn), the caspase activation is 0.888%.

For `CC12CCC(C(=O)N(NC(=O)c3ccccc3O)C1=O)C2(C)C` (stereo not drawn), the caspase activation was 1.44%.

For `CCC1(C(=O)c2ccccc2)C(c2cccc([N+](=O)[O-])c2)C1(C(=O)OC)C(=O)OC` (stereo not drawn), the caspase activation is -0.612%.

As for `CCOc1ccccc1NC(=O)NC1CCCCCCC1`, the caspase activation is -0.841%.

As for `O=C(Nc1nnc(C2=COCCO2)o1)c1ccc([N+](=O)[O-])s1`, the caspase activation was -4.99%.

With `Cc1ccc(N/N=C2\COC(C)(C)CC2=O)cc1`, the caspase activation was 0.0616%.

With `COc1cc(C(=O)NC2CCN(Cc3ccccc3)CC2)cc(Cl)c1OC(C)C`, the caspase activation is -0.406%.

Regarding `COc1ccc(S(=O)(=O)N(C)C[C@H]2Oc3ccc(NS(=O)(=O)c4cccs4)cc3CC(=O)N([C@H](C)CO)C[C@H]2C)cc1`, the caspase activation is -0.719%.

Take `O=S(=O)(Nc1ccc(-c2ccc(N3CCOCC3)nn2)cc1)c1cc(Cl)ccc1Cl`: the caspase activation was 0.476%.

As to `COc1ccccc1CNC(=O)CCCNS(=O)(=O)c1cccc2nsnc12`, the caspase activation was 0.433%.

In the case of `CCc1ccc(OCC2c3cc(OC)c(OC)cc3CCN2C(C)=O)cc1` (stereo not drawn), the caspase activation is 0.768%.

`COc1ccc(CCNc2cc(N3CCN(C(=O)c4ccccc4OC)CC3)ccc2[N+](=O)[O-])cc1OC`: the caspase activation is -0.378%.

Consider `CCC1C(=O)NCCN1C(=O)c1ccc2nc(Cc3ccc(OC)cc3)oc2c1` (stereo not drawn), for which the caspase activation was -0.419%.

As for `Cc1c(C(=O)N2CCN(c3ccc(F)cc3)CC2)oc2c1C(=O)CCC2`, the caspase activation was -0.061%.

As for `CCOC(=O)c1sc(N)c(C#N)c1COC(=O)C1=COCCO1`, the caspase activation is 0.458%.

`COc1cccc(NC(=O)CN(C)C(C)C(=O)Nc2ccc(C#N)cc2)c1` (stereo not drawn): the caspase activation is 0.554%.

In the case of `Nc1nc(Br)c2ccccc2c1-c1ccc(F)cc1`, the caspase activation is -0.0976%.

Turning to `CCOC(=O)/C(=N\Nc1ccccc1[N+](=O)[O-])c1csc(Nc2ccccc2)n1`, the caspase activation was -0.494%.

Regarding `CCCCCn1c(=O)c(C(=O)OCC)c(Cl)c2ccccc21`, the caspase activation was 0.0442%.

Turning to `COc1ccc(C2CC(=O)C=C(NCC3CCCO3)C2)cc1` (stereo not drawn), the caspase activation was 1.09%.

As to `O=C1CCC(C(=O)N2CCCCO2)CN1Cc1cccc(C(F)(F)F)c1` (stereo not drawn), the caspase activation was 0.28%.

For the compound `O=C(Cn1ccc2cc(S(=O)(=O)N3CCCC3)ccc21)NCc1ccccc1`, the caspase activation is -0.143%.

With `Cc1cccc(OCCNC(=S)NC(=O)c2cccnc2)c1`, the caspase activation is 0.352%.

Take `COc1ccc(CNC(=O)c2cc(C(=O)C3CC3)c[nH]2)cc1`: the caspase activation is -0.0151%.

As for `COC(=O)c1ccc(COc2ccc(/C=N/NC(=O)C(=O)Nc3ccc(OC)cc3)cc2OC)o1`, the caspase activation is 0.365%.

`N#Cc1c(-c2ccc(F)cc2)cc(C2CC2)nc1SCC(=O)c1cccs1`: the caspase activation is -0.105%.

In the case of `O=C(NCCc1ccco1)C(=O)NCCC1CCCCN1S(=O)(=O)c1ccccc1` (stereo not drawn), the caspase activation was 0.605%.

`O=C(NCc1ccco1)c1ccc([N+](=O)[O-])cc1Cl`: the caspase activation is 1.19%.

Turning to `CCCc1ccc(OCc2ccc(C(=O)N/N=C/c3cccc([N+](=O)[O-])c3)o2)c(OC)c1`, the caspase activation is 16.1% (active).

As for `O=C(NCc1ccccc1)C1CCCN(c2nc3ccsc3c(=O)s2)C1` (stereo not drawn), the caspase activation was -0.382%.

Turning to `Cc1c2cn[nH]c(=O)c2c(C)n1Cc1ccc(F)cc1`, the caspase activation is -0.558%.

Turning to `Cn1c(CCCOc2ccc(Cl)cc2Cl)n[nH]c1=S`, the caspase activation was -0.629%.

For `O=c1c(-c2ccccc2Cl)c[nH]n1-c1ccccc1`, the caspase activation is -1.88%.

For `CCC1CCCCN1CCCNC(=O)c1cc2c(Cl)nc3ccccc3c2s1` (stereo not drawn), the caspase activation is -0.978%.

As for `Cc1[nH]n(-c2ccccc2)c(=O)c1/C=N/NC(=O)c1ccoc1C`, the caspase activation was -3.41%.

For `COc1cc(-c2nnc(NC(=O)C3=COCCO3)o2)cc(OC)c1OC`, the caspase activation is 0.457%.

Consider `COC(=O)CNC(=O)c1ccc2c(c1)S(=O)(=O)c1ccccc1C2=O`, for which the caspase activation is -0.413%.

Consider `CCOC(=O)CSc1nc(C)cc2c1C(=O)OC2`, for which the caspase activation is 0.711%.

Regarding `O=C1c2ccccc2NC(c2ccccn2)N1NS(=O)(=O)c1ccccc1` (stereo not drawn), the caspase activation is 1.93%.

With `CCOC(=O)C(NC(=O)CC(C)C)(Nc1sc2c(c1C(N)=O)CCCC2)C(F)(F)F` (stereo not drawn), the caspase activation was 0.722%.

For the compound `Cc1cc(OCCN2CCCC2)cc(C(C)C)c1`, the caspase activation was 0.0914%.

Take `CCC(C)N(C(=O)COC(=O)C1C(C(=O)OC)=C(C)NC(C)=C1C(=O)OC)C1CCS(=O)(=O)C1` (stereo not drawn): the caspase activation is -0.124%.

`CC1(C)COC(c2cccn2Cc2ccccc2Cl)=N1`: the caspase activation was -0.0448%.

Take `COc1ccc(-c2cnc(SCCNC(=O)c3ccc4c(c3)OCO4)[nH]2)cc1`: the caspase activation was 1.35%.

Take `Cc1cc(C(C)(C)C)cc(S(=O)(=O)Nc2ccc(C(=O)O)cc2)c1C`: the caspase activation was -0.667%.

In the case of `CSCC[C@H](NC(=O)NCCc1ccc(F)cc1)C(=O)O`, the caspase activation is 0.319%.

For the compound `Cc1ccc(NC(=O)/C(=C/c2ccc([N+](=O)[O-])cc2)NC(=O)c2ccccc2)cc1`, the caspase activation was -0.427%.

As to `CCn1ncc(CNC(=O)C2(C)CC2(Br)Br)c1C` (stereo not drawn), the caspase activation is -0.282%.

Turning to `CCC(C)(C)c1ccc(OCC(=O)N(C)C)c(C(C)(C)CC)c1`, the caspase activation was -0.559%.

As for `CC[C@H]1CN2CCc3cc(OC)c(OC)cc3[C@@H]2C[C@@H]1C[C@H]1NCCc2cc(OC)c(OC)cc21`, the caspase activation was 7.26% (active).

As to `CCOc1ccc(NC(=O)CC2C(=O)N(c3ccccc3)C(=O)N2CCOC)cc1` (stereo not drawn), the caspase activation is 0.358%.

With `CSc1cc(C)[nH]c(=O)n1`, the caspase activation is -0.248%.

As for `Cc1ccc(NCc2n[nH]c(=S)n2-c2ccccc2)cc1Cl`, the caspase activation was -0.072%.

Take `COC(=O)C(=Nc1ccccc1)/C(C(=O)C(=O)N(C)c1ccccc1)=C(\O)c1ccc(Cl)cc1`: the caspase activation is -1%.

For the compound `Cc1ccc(/C=C/C(=O)OCC(=O)NCc2ccc(Cl)cc2)o1`, the caspase activation was -0.527%.

Consider `CC(C)C[C@H](NC(=O)N1CC(=O)Nc2ccccc21)C(=O)N[C@H](Cc1ccccc1)C(=O)O`, for which the caspase activation was 0.252%.

`CCOC(=O)CSC1=N/C(=C/c2ccc(-n3cncn3)cc2)C(=O)N1C(C)=O`: the caspase activation is 8.99% (active).

`Cc1ccc(NC(=O)c2ccc(Oc3ncccn3)cc2)cc1`: the caspase activation is -1.4%.

Turning to `Cc1cc(-n2cnc(-c3cn(C)nc3C)n2)no1`, the caspase activation is 0.762%.

For `Cc1ccc(C(=O)Nc2nnc(C3=COCCO3)o2)cc1C`, the caspase activation was 44.6% (active).

`Cc1cc(NC(=O)CSc2nc3ccccc3n2CC(C)C)no1`: the caspase activation is 0.633%.

Regarding `O=C(c1ccc(F)cc1)c1c[nH]c(C(=O)NCc2cccnc2)c1`, the caspase activation was 0.0496%.

Turning to `COc1cc2c(cc1NC(=O)COC(=O)/C=C/c1ccccc1)oc1ccccc12`, the caspase activation was 8.52% (active).

With `COc1ccc(C(=O)NCc2ccc(Cl)cc2)cc1S(=O)(=O)N1CCCC1`, the caspase activation was -0.377%.

For the compound `FC(F)(F)c1ccnc(Oc2ccc(C3=NCCS3)cc2)c1`, the caspase activation was -5.34%.
